# Reference: PubChem BioAssay (NCI)
# “And” between values parts separate entries of the source, which are not always exact repeats. Identical values can stand only once. The panel holds about 79,000 compounds, 15% with a hit somewhere; the sample as a whole holds those more often. Some structures have more than one record in an assay (separate samples or runs), and their calls can disagree. The source made the active and inactive calls. Rule as the data show it: active = growth inhibition above about 70%; inactive = the rest.
# Columns and labels:
# [1] = NCI Yeast Anticancer Drug Screen. Data for the rad52 strain (AID 147);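 also: 0% = growth of vehicle-treated control cultures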; conditions: S. cerevisiae rad52 mutant growth inhibition, stronger effect = higher value
# Summary of the method: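 Here a repair-compromised yeast strain receives each compound; its growth is then quantified and normalised to vehicle-only controls.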
# [2] = NCI Yeast Anticancer Drug Screen. Data for the wt1 strain (AID 149);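 also: 0% = growth of vehicle-treated wt1 cultures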; conditions: S. cerevisiae wt1 strain (SPY 50644) growth inhibition, stronger effect = higher value
# Summary of the method: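 Using yeast strain wt1, compound-induced growth inhibition was determined against vehicle-treated cultures.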
# [3] = NCI Yeast Anticancer Drug Screen. Data for the rad50EPP+ strain (AID 151);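 also: 0% = growth of vehicle-treated control cultures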; conditions: S. cerevisiae rad50 mutant strain, stronger effect = higher value
# Summary of the method: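 Read-out is yeast growth inhibition relative to vehicle; cells used were the rad50EPP+ strain.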
# [4] = NCI Yeast Anticancer Drug Screen. Data for the mgt1 strain (AID 153); conditions: S. cerevisiae mgt1 mutant growth inhibition, stronger effect = higher value
# Summary of the method: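 Measured: inhibition of mgt1 yeast growth by compound, normalized to vehicle-treated cultures.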
# [5] = NCI Yeast Anticancer Drug Screen. Data for the rad50 strain (AID 155);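 also: 0% = growth of vehicle-only cultures of the same strain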; conditions: S. cerevisiae rad50 strain growth inhibition, stronger effect = higher value
# Summary of the method: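 Relative growth inhibition (compound vs vehicle) was measured in yeast with a defined repair-gene alteration.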
# [6] = NCI Yeast Anticancer Drug Screen. Data for the mec2-1 strain (AID 157); conditions: S. cerevisiae mec2-1 strain, stronger effect = higher value
# Summary of the method: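 Using mec2-1 yeast: add compound, measure growth, express inhibition versus vehicle-treated cultures.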
# [7] = NCI Yeast Anticancer Drug Screen. Data for the rad14 strain (AID 159);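 also: 0% = growth of vehicle-treated control cultures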; conditions: S. cerevisiae rad14 strain growth inhibition, stronger effect = higher value
# Summary of the method: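 Screen for anticancer potential: a yeast strain altered in DNA damage repair is grown with compound, and reduced growth is quantified against vehicle controls.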
# [8] = NCI Yeast Anticancer Drug Screen. Data for the sgs1 mgt1 strain (AID 161);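 also: 0% = growth of cultures given vehicle only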; conditions: S. cerevisiae sgs1 mgt1 strain, stronger effect = higher value
# Summary of the method: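 Percent growth inhibition was derived by comparing compound-exposed mutant yeast with vehicle-exposed cultures. The strain carries alterations in DNA damage repair.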
# [9] = NCI Yeast Anticancer Drug Screen. Data for the CLN2oe strain (AID 163);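 also: 0% = growth of vehicle-only control cultures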; conditions: S. cerevisiae CLN2oe strain, stronger effect = higher value
# Summary of the method: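 Whole-cell yeast growth assay. A strain engineered for altered cell-cycle control received compound, and inhibition relative to vehicle-treated cultures was recorded.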
# [10] = NCI Yeast Anticancer Drug Screen. Data for the cln2 rad14 strain (AID 165);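 also: 0% = growth equal to vehicle treated cultures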; conditions: S. cerevisiae cln2 rad14 strain, stronger effect = higher value
# Summary of the method: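 Yeast strain cln2 rad14, bearing defects in cell cycle control and DNA repair, serves as the test system; values reflect growth inhibition compared with vehicle.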
# [11] = NCI Yeast Anticancer Drug Screen. Data for the bub3 strain (AID 167); conditions: S. cerevisiae bub3 mutant strain, stronger effect = higher value
# Summary of the method: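 Screening used yeast with an engineered genetic alteration affecting cell cycle control. Compound-exposed cultures were compared with vehicle cultures, and reduced growth was taken as inhibition.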
# [12] = NCI Yeast Anticancer Drug Screen. Data for the mlh1 strain (AID 171);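 also: 0% = growth of vehicle-treated control cultures of the same strain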; conditions: S. cerevisiae mlh1 strain growth inhibition, stronger effect = higher value
# Summary of the method: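 A yeast strain with a defined genetic lesion serves as the test organism. Cultures receive compound or vehicle, and growth is measured.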
# [13] = NCI Yeast Anticancer Drug Screen. Data for the sgs1 strain (AID 173);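 also: 0% = growth of vehicle-only control cultures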; conditions: S. cerevisiae sgs1 mutant, stronger effect = higher value
# Summary of the method: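 A genetically defined yeast mutant is incubated with the test compound, and its growth is compared to that of the same strain given vehicle.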
# [14] = NCI Yeast Anticancer Drug Screen. Data for the mlh1 rad18 strain (AID 175); conditions: S. cerevisiae mlh1 rad18 strain growth inhibition, stronger effect = higher value
# Summary of the method: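 Steps: expose repair-defective yeast to compound; measure growth; express inhibition against vehicle-treated controls.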
# [15] = NCI Yeast Anticancer Drug Screen. Data for the rad18 strain (AID 177); conditions: S. cerevisiae rad18 mutant growth inhibition, stronger effect = higher value
# Summary of the method: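 Measured value is growth inhibition of a yeast strain bearing a DNA repair alteration, referenced to vehicle-treated cells.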
# [16] = NCI Yeast Anticancer Drug Screen. Data for the wt2 strain (AID 169);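 also: 0% = growth of vehicle-treated yeast cultures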; conditions: S. cerevisiae wt2 strain growth inhibition, stronger effect = higher value
# Summary of the method: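 Treated yeast vs. vehicle-treated yeast: growth inhibition determined.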
# [17] = at 5.0 µM (retest, dose inferred, filed as 0.5)
# [18] = at 50.0 µM (retest, dose inferred, filed as 5.0)
compound,measurement,setting,value
Nc1ncnc2c1ncn2C1OC(CO)CC1O (stereo not drawn),growth inhibition,[1]; at 1.2 µM,-20% (inactive)
same,growth inhibition,[1]; at 3.7 µM,-10% (inactive)
same,growth inhibition,[1]; at 11.0 µM,24% (inactive)
same,growth inhibition,[1]; at 33.0 µM,71% (active)
same,growth inhibition,[1]; at 100.0 µM,91% (active)
same,growth inhibition,[2]; at 1.2 µM,-25% (inactive)
same,growth inhibition,[2]; at 3.7 µM,-10% (inactive)
same,growth inhibition,[2]; at 11.0 µM,-4% (inactive)
same,growth inhibition,[2]; at 33.0 µM,54% (inactive)
same,growth inhibition,[2]; at 100.0 µM,87% (active)
same,growth inhibition,[3]; at 1.2 µM,-16% (inactive)
same,growth inhibition,[3]; at 3.7 µM,-12% (inactive)
same,growth inhibition,[3]; at 11.0 µM,-10% (inactive)
same,growth inhibition,[3]; at 33.0 µM,-25% (inactive)
same,growth inhibition,[3]; at 100.0 µM,0% (inactive)
same,growth inhibition,[4]; at 1.2 µM,-37% (inactive)
same,growth inhibition,[4]; at 3.7 µM,-3% (inactive)
same,growth inhibition,[4]; at 11.0 µM,10% (inactive)
same,growth inhibition,[4]; at 33.0 µM,62% (inactive)
same,growth inhibition,[4]; at 100.0 µM,89% (active)
same,growth inhibition,[5]; at 1.2 µM,-9% (inactive)
same,growth inhibition,[5]; at 3.7 µM,-3% (inactive)
same,growth inhibition,[5]; [17],63% (inactive) and 14% (inactive)
same,growth inhibition,[5]; at 11.0 µM,30% (inactive)
same,growth inhibition,[5]; at 33.0 µM,76% (active)
same,growth inhibition,[5]; [18],90% (active)
same,growth inhibition,[5]; at 50.0 µM,87.8% (active) and 6.15% (inactive) and 79.6% (active)
same,growth inhibition,[5]; at 100.0 µM,91% (active)
same,growth inhibition,[6]; at 1.2 µM,-7% (inactive)
same,growth inhibition,[6]; at 3.7 µM,-8% (inactive)
same,growth inhibition,[6]; [17],63% (inactive) and 17% (inactive)
same,growth inhibition,[6]; at 11.0 µM,7% (inactive)
same,growth inhibition,[6]; at 33.0 µM,72% (active)
same,growth inhibition,[6]; [18],92% (active) and 91% (active)
same,growth inhibition,[6]; at 50.0 µM,88% (active) and -5.4% (inactive) and 76.5% (active)
same,growth inhibition,[6]; at 100.0 µM,92% (active)
same,growth inhibition,[7]; at 1.2 µM,-15% (inactive)
same,growth inhibition,[7]; at 3.7 µM,-1% (inactive)
same,growth inhibition,[7]; at 11.0 µM,27% (inactive)
same,growth inhibition,[7]; at 33.0 µM,76% (active)
same,growth inhibition,[7]; at 100.0 µM,94% (active)
same,growth inhibition,[8]; [17],-20% (inactive) and 14% (inactive)
same,growth inhibition,[8]; [18],89% (active) and 90% (active)
same,growth inhibition,[8]; at 50.0 µM,87.5% (active) and 2.25% (inactive) and 72.8% (active)
same,growth inhibition,[9]; at 1.2 µM,17% (inactive)
same,growth inhibition,[9]; at 3.7 µM,9% (inactive)
same,growth inhibition,[9]; at 11.0 µM,27% (inactive)
same,growth inhibition,[9]; at 33.0 µM,47% (inactive)
same,growth inhibition,[9]; at 100.0 µM,85% (active)
same,growth inhibition,[10]; [17],10% (inactive) and 9% (inactive)
same,growth inhibition,[10]; [18],87% (active) and 68% (inactive)
same,growth inhibition,[10]; at 50.0 µM,81.8% (active) and -27.8% (inactive) and 59.8% (inactive)
same,growth inhibition,[11]; at 1.2 µM,-6% (inactive)
same,growth inhibition,[11]; at 3.7 µM,-2% (inactive)
same,growth inhibition,[11]; [17],34% (inactive) and 22% (inactive)
same,growth inhibition,[11]; at 11.0 µM,34% (inactive)
same,growth inhibition,[11]; at 33.0 µM,77% (active)
same,growth inhibition,[11]; [18],92% (active)
same,growth inhibition,[11]; at 50.0 µM,89.3% (active) and -3.15% (inactive) and 83% (active)
same,growth inhibition,[11]; at 100.0 µM,92% (active)
same,growth inhibition,[12]; at 1.2 µM,-22% (inactive)
same,growth inhibition,[12]; at 3.7 µM,-5% (inactive)
same,growth inhibition,[12]; at 11.0 µM,15% (inactive)
same,growth inhibition,[12]; at 33.0 µM,66% (inactive)
same,growth inhibition,[12]; at 100.0 µM,91% (active)
same,growth inhibition,[13]; at 1.2 µM,-14% (inactive)
same,growth inhibition,[13]; at 3.7 µM,2% (inactive)
same,growth inhibition,[13]; at 11.0 µM,25% (inactive)
same,growth inhibition,[13]; at 33.0 µM,72% (active)
same,growth inhibition,[13]; at 100.0 µM,90% (active)
same,growth inhibition,[14]; [17],39% (inactive) and 11% (inactive)
same,growth inhibition,[14]; [18],91% (active) and 92% (active)
same,growth inhibition,[14]; at 50.0 µM,89.5% (active) and 1.35% (inactive) and 82.9% (active)
same,growth inhibition,[15]; at 1.2 µM,4% (inactive)
same,growth inhibition,[15]; at 3.7 µM,4% (inactive)
same,growth inhibition,[15]; at 11.0 µM,52% (inactive)
same,growth inhibition,[15]; at 33.0 µM,82% (active)
same,growth inhibition,[15]; at 100.0 µM,92% (active)
CC(=O)Nc1ccc(/C=C/[N+](=O)[O-])cc1,growth inhibition,[1]; at 1.2 µM,19% (inactive)
same,growth inhibition,[1]; at 3.7 µM,23% (inactive)
same,growth inhibition,[1]; at 11.0 µM,43% (inactive)
same,growth inhibition,[1]; at 33.0 µM,69% (inactive)
same,growth inhibition,[1]; at 100.0 µM,97% (active)
same,growth inhibition,[2]; at 1.2 µM,-1% (inactive)
same,growth inhibition,[2]; at 3.7 µM,-3% (inactive)
same,growth inhibition,[2]; at 11.0 µM,-4% (inactive)
same,growth inhibition,[2]; at 33.0 µM,6% (inactive)
same,growth inhibition,[2]; at 100.0 µM,75% (active)
same,growth inhibition,[3]; at 1.2 µM,22% (inactive)
same,growth inhibition,[3]; at 3.7 µM,42% (inactive)
same,growth inhibition,[3]; at 11.0 µM,51% (inactive)
same,growth inhibition,[3]; at 33.0 µM,72% (active)
same,growth inhibition,[3]; at 100.0 µM,82% (active)
same,growth inhibition,[4]; at 1.2 µM,-2% (inactive)
same,growth inhibition,[4]; at 3.7 µM,-4% (inactive)
same,growth inhibition,[4]; at 11.0 µM,-1% (inactive)
same,growth inhibition,[4]; at 33.0 µM,20% (inactive)
same,growth inhibition,[4]; at 100.0 µM,99% (active)
same,growth inhibition,[5]; at 1.2 µM,31% (inactive)
same,growth inhibition,[5]; at 3.7 µM,35% (inactive)
same,growth inhibition,[5]; [17],-66% (inactive)
same,growth inhibition,[5]; at 11.0 µM,67% (inactive)
same,growth inhibition,[5]; at 33.0 µM,91% (active)
same,growth inhibition,[5]; [18],94% (active)
same,growth inhibition,[5]; at 50.0 µM,85% (active)
same,growth inhibition,[5]; at 100.0 µM,98% (active)
same,growth inhibition,[6]; at 1.2 µM,-1% (inactive)
same,growth inhibition,[6]; at 3.7 µM,-2% (inactive)
same,growth inhibition,[6]; [17],-42% (inactive)
same,growth inhibition,[6]; at 11.0 µM,14% (inactive)
same,growth inhibition,[6]; at 33.0 µM,3% (inactive)
same,growth inhibition,[6]; [18],33% (inactive)
same,growth inhibition,[6]; at 50.0 µM,53.4% (inactive)
same,growth inhibition,[6]; at 100.0 µM,95% (active)
same,growth inhibition,[7]; at 1.2 µM,2% (inactive)
same,growth inhibition,[7]; at 3.7 µM,11% (inactive)
same,growth inhibition,[7]; at 11.0 µM,18% (inactive)
same,growth inhibition,[7]; at 33.0 µM,40% (inactive)
same,growth inhibition,[7]; at 100.0 µM,99% (active)
same,growth inhibition,[8]; [17],-43% (inactive)
same,growth inhibition,[8]; [18],72% (active)
same,growth inhibition,[8]; at 50.0 µM,47.6% (inactive)
same,growth inhibition,[9]; at 1.2 µM,-3% (inactive)
same,growth inhibition,[9]; at 3.7 µM,-1% (inactive)
same,growth inhibition,[9]; at 11.0 µM,3% (inactive)
same,growth inhibition,[9]; at 33.0 µM,10% (inactive)
same,growth inhibition,[9]; at 100.0 µM,71% (active)
same,growth inhibition,[10]; [17],-55% (inactive)
same,growth inhibition,[10]; [18],-19% (inactive)
same,growth inhibition,[10]; at 50.0 µM,46.2% (inactive)
same,growth inhibition,[16]; at 1.2 µM,-4% (inactive)
same,growth inhibition,[16]; at 3.7 µM,-3% (inactive)
same,growth inhibition,[16]; at 11.0 µM,-4% (inactive)
same,growth inhibition,[16]; at 33.0 µM,11% (inactive)
same,growth inhibition,[16]; at 100.0 µM,91% (active)
same,growth inhibition,[12]; at 1.2 µM,-1% (inactive)
same,growth inhibition,[12]; at 3.7 µM,-6% (inactive)
same,growth inhibition,[12]; at 11.0 µM,1% (inactive)
same,growth inhibition,[12]; at 33.0 µM,22% (inactive)
same,growth inhibition,[12]; at 100.0 µM,96% (active)
same,growth inhibition,[13]; at 1.2 µM,-3% (inactive)
same,growth inhibition,[13]; at 3.7 µM,11% (inactive)
same,growth inhibition,[13]; at 11.0 µM,15% (inactive)
same,growth inhibition,[13]; at 33.0 µM,52% (inactive)
same,growth inhibition,[13]; at 100.0 µM,99% (active)
same,growth inhibition,[14]; [17],-96% (inactive)
same,growth inhibition,[14]; [18],91% (active)
same,growth inhibition,[14]; at 50.0 µM,94% (active)
